Assay outcomes as filed in PubChem BioAssay.
Sampled rows, rich in hits. Any-hit rate of the full collection: about 3.4%.
ERa coact pot – enhances coactivator binding to human estrogen receptor alpha; P03372; TR-FRET ERalpha-LBD/SRC-Cy5 coactivator binding, 2 h; 100 = basal binding, no effect; coactivator binding (% of control), % at 25.6 µM; hit rate 1.3% among 86,000; in the data active = activity above about 200%;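 note: binding measured in presence of low estradiol as agonist stimulus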
PTPN22 inh 2 – blocks human PTPN22 phosphatase activity | inhibition, % at 2 µM | recombinant LYP catalytic domain, DiFMUP fluorescence | hit rate 0.21% among 96,000 | Q9Y2R2 | AID 640;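 active = inhibition at 2 µM at or above a set limit, the screen mean plus 3 SD, cut at about 24% in these data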
ERb coact inh – ER-beta (human) coactivator binding inhibition; Q92731; AID 633; TR-FRET ER-beta LBD / SRC1-Cy5 peptide binding; receptor agonist-loaded with 1 µM estradiol; inhibition, % at 25.6 µM; hit rate 1.3% among 86,000;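 active = compounds whose percent inhibition of the receptor-coactivator binding signal exceeds about 50% in the single-dose screen, limit read from the data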
Target sequence (Q92731 whole entry, looked up, the tested form may be a part): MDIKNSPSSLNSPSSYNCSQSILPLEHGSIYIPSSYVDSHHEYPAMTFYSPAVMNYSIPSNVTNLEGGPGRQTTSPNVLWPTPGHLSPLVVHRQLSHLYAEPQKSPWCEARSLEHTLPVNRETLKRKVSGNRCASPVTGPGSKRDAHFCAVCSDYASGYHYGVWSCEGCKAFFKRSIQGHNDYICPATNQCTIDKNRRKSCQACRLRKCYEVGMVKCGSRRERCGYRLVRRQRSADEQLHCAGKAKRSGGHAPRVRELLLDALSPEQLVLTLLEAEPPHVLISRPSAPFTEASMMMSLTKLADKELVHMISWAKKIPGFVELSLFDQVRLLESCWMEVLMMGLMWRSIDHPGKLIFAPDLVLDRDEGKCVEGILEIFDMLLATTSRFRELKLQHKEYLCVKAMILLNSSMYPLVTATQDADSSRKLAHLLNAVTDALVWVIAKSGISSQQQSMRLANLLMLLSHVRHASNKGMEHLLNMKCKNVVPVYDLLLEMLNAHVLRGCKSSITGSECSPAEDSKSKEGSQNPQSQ
ERa SRC1 inh – blocks coactivator binding to human estrogen receptor alpha | P03372 | TR-FRET ER-alpha LBD / SRC-1 peptide, estradiol-bound | inhibition, % at 25.6 µM | hit rate 1.7% among 86,000 | AID 629; in the data active = inhibition above about 50%
PTPN22 act – increases human PTPN22 phosphatase activity | AID 697 | Q9Y2R2 | recombinant LYP, DiFMUP fluorescence; 0 = plate median, 100 = signal doubled | activation, % at 2 µM | hit rate 0.11% among 96,000;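 active = activation at 2 µM above a set limit, the mean plus 5 SD, cut at about 37% in these data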
FAK inh – blocks human focal adhesion kinase activity; biochemical FAK kinase activity assay; inhibition, %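 (tested at 7 µM)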; hit rate 0.84% among 97,000; in the data active = inhibition above about 19%
Large screens that a line does not name were inactive; [ ] = dose if it differs, or a comment.

O=S1(=O)N=C(Nc2ccc(N3CCOCC3)cc2)c2ccccc21	ERb coact inh 51[fluorescence artefact?]
COc1cc(-c2nnc(-c3ccc(S(=O)(=O)c4ccccc4)cc3)o2)cc(OC)c1OC	ERa SRC1 inh 58
Cc1cc(C)n(-c2nc(SCCN(C)C)c3c4c(sc3n2)COC(C)(C)C4)n1	none (no result: ERa coact pot, ERb coact inh, ERa SRC1 inh)
CCOC(=O)N1CCC(NC(=O)CCC(=O)N2CC(C)Oc3ccc(Cl)cc32)CC1 (configuration not stated)	none
CCNc1ccc(Br)cc(C(=O)/C=C/c2ccc(Cl)cc2Cl)c1=O	ERb coact inh 75.9[fluorescence artefact?], ERa SRC1 inh 84.5[fluorescence artefact?]
N#Cc1c(N)nc(SCc2ccccc2)c(C#N)c1-c1ccco1	ERa coact pot 213
COc1ccccc1C(=O)Nc1nc(-c2cccs2)c(NC(C)=O)s1	ERa SRC1 inh 66
C=CC[n+]1c(-c2ccc(OCC)cc2)csc1NNC(=O)Nc1ccccc1	none
NC(=O)COc1ccc(C2c3c(oc4ccccc4c3=O)C(=O)N2CC2CCCO2)cc1 (configuration not stated)	ERb coact inh 70.2, ERa SRC1 inh 69.8
Cc1ccc(S(=O)(=O)N2CCN(C(=O)C3=COCCO3)CC2)cc1C	none
CC1CCN(C(=O)C2c3ccccc3C(=O)N3CCc4ccccc4C23)CC1 (configuration not stated)	ERa coact pot 623[fluorescence artefact?]
CCOC(=O)Cc1csc(NC(=O)CCN2C(=O)c3ccccc3C2=O)n1	ERb coact inh 96.9[fluorescence artefact?]
CCCCNC(=O)c1c(N)n(/N=C/c2ccccn2)c2nc3ccccc3nc12	none (no result: ERa coact pot, ERb coact inh, ERa SRC1 inh)
COc1ccc(C2c3c(oc4ccccc4c3=O)C(=O)N2c2ccccn2)cc1 (configuration not stated)	ERa coact pot 218.5 (no result: PTPN22 inh 2, PTPN22 act)
Cc1nc(NCc2ccco2)c2c(C)c(C)sc2n1	none
Cc1cc(C(=O)CSc2nnc(-c3ccc(OC(F)F)cc3)o2)c(C)n1Cc1cccs1	ERa SRC1 inh 54.5[fluorescence artefact?]
Fc1ccc(Cn2cnc3ccccc32)cc1	none
C=CCNC(=O)c1onc(CSc2ccc(F)cc2)c1C(=O)NCCOC	none (no result: ERa coact pot, ERb coact inh, ERa SRC1 inh)
Nc1ccc(Nc2nc(-c3ccncc3)cs2)cc1	none
O=C1Nc2ccc(S(=O)(=O)NCc3ccccn3)c3cccc1c23	ERb coact inh 61.2[fluorescence artefact?]
Cc1nnc(NC(=O)CSc2nc3c(c(=O)n2CCc2ccccc2)SC(C)C3)s1 (configuration not stated)	ERa SRC1 inh 69.0 (no result: PTPN22 inh 2, PTPN22 act, FAK inh)
O=c1c2c([nH]c3ccc(Br)cc13)CCCC2	none (no result: PTPN22 inh 2, PTPN22 act, FAK inh)
O=C(CSc1nnnn1-c1ccccc1F)Nc1nc2ccccc2s1	none (no result: ERa coact pot, ERb coact inh, ERa SRC1 inh)
CCOc1ccc(C2c3cc(OC)c(OC)cc3CC(=O)N2c2ccc(OC)cc2)cc1 (configuration not stated)	none (no result: ERa coact pot, ERb coact inh, ERa SRC1 inh)
Cc1c(CCOC(=O)C2C3CC4CC(C3)CC2C4)sc[n+]1CC(=O)c1ccc(Br)cc1 (configuration not stated)	PTPN22 inh 2 33
O=C1CC(C(F)(F)C(F)(F)C(F)(F)C(F)F)=Nc2ccccc2N1	none
CCc1nnc(NC(=O)CSc2nnc(COc3cccc(C)c3)o2)s1	none
N#Cc1ccc(NC(=O)CCc2ccc(S(=O)(=O)N3CCOCC3)cc2)cc1	none (no result: ERa coact pot, ERb coact inh, ERa SRC1 inh)
O=CNC(Cc1ccccc1)C(=O)O (configuration not stated)	none
O=C(Cn1ncc2c(=O)oc3ccccc3c21)Nc1nc2ccccc2s1	ERa coact pot 429
CSc1nc(C)c2c(n1)N(c1ccc(C(C)C)cc1)CC2	none (no result: ERa coact pot, ERb coact inh, ERa SRC1 inh)
C=CCNC(=O)c1cccc(C(F)(F)F)c1	none (no result: ERa coact pot, ERb coact inh, ERa SRC1 inh)
COc1ccc(Cn2c3nc4ccccc4nc3c3c(=O)n(Cc4ccco4)c(C)nc32)cc1	ERb coact inh 60[fluorescence artefact?], ERa SRC1 inh 75 (no result: PTPN22 inh 2, PTPN22 act, FAK inh)
CC1CN(c2nc3ccccn3c(=O)c2/C=C(\C#N)S(=O)(=O)c2ccccc2)CC(C)O1 (configuration not stated)	none
Cc1cccc2cc(CN(Cc3ccccc3)C(=O)c3cccc(F)c3)c(Cl)nc12	none (no result: ERa coact pot, ERb coact inh, ERa SRC1 inh)
Cc1cccc(OCc2nnc(SCc3cc(=O)n4cc(Br)ccc4n3)o2)c1	ERa coact pot 203 (no result: PTPN22 inh 2, PTPN22 act, FAK inh)
C/C(N)=C(/C#N)C(=O)CSc1nnc(Nc2cccc(C)c2C)s1	ERb coact inh 65, ERa SRC1 inh 52[fluorescence artefact?]
Cc1ccc(-c2nc3cccnc3o2)cc1NC(=O)COc1ccc(C(C)(C)C)cc1	none
O=C(Nc1nnc(-c2ccc3c(c2)OCCO3)o1)c1ccc(Cc2ccccc2)cc1	ERa coact pot 350.9[fluorescence artefact?], ERb coact inh 64.5[fluorescence artefact?]
CCOC(=O)c1c(NC(=O)CSc2nncn2C)sc(C)c1C	none
N#Cc1c(N)nc(SCC(=O)OCc2ccccc2)c(C#N)c1-c1ccco1	none
Cc1cccc(CN(CC(=O)N/N=C/c2cccs2)S(=O)(=O)c2ccc(Cl)cc2)c1	none (no result: ERa coact pot, ERb coact inh, ERa SRC1 inh)
CCOC(=O)C1=C(O)/C(=C\c2ccc(CNC(=O)C(=O)Nc3ccccc3)o2)N=C1C	ERb coact inh 72, ERa SRC1 inh 81
COc1ccc(NC(=O)[C@@H]2[C@@H]3C(=O)N(C4CCCCC4)C(=O)[C@@H]3C3c4ccccc4C=CN32)cc1 (some centres not stated)	none
CCCn1c(SCC(=O)Nc2ccc(OC)cc2)nnc1-c1ccncc1	none (no result: ERa coact pot, ERb coact inh, ERa SRC1 inh)
CC1(C)Cc2noc(N)c2C(C)(C)N1O	none
Cc1ccc2nc(-c3ccc(NC(=O)c4ccco4)cc3)[nH]c2c1	ERa SRC1 inh 59.1[fluorescence artefact?]
COc1cc(C2Nc3cccc4cccc(c34)N2)ccc1OC(C)=O	none
O=C(C1=COCCO1)N1CCN(S(=O)(=O)c2cccc(Cl)c2Cl)CC1	ERb coact inh 59.8[fluorescence artefact?]
Cc1cc(C)cc(-n2c3nc4ccccc4nc3c3c(=O)n(Cc4ccco4)cnc32)c1	PTPN22 inh 2 38
Cc1cc(NC(=O)CSc2ncnc3sc4c(c23)CCC(C)C4)no1 (configuration not stated)	ERa coact pot 375[fluorescence artefact?] (no result: PTPN22 inh 2, PTPN22 act, FAK inh)
COc1cc(C(=O)Nc2cccc(-c3nc4ccccc4o3)c2C)cc(OC)c1OC	none
CCOC(=O)C1CCN(S(=O)(=O)Cc2ccccc2)C1=O (configuration not stated)	ERb coact inh 68[fluorescence artefact?]
O=C(N/N=C/c1cccc([N+](=O)[O-])c1)c1cc2c(ccc3ccccc32)o1	PTPN22 inh 2 35 (no result: ERa coact pot, ERb coact inh, ERa SRC1 inh)
Cc1ccc([N+](=O)[O-])cc1-c1ccc(/C=N/NC(=O)c2cc3c(ccc4ccccc43)o2)o1	none (no result: ERa coact pot, ERb coact inh, ERa SRC1 inh)
COc1ccc(-n2nc(C(=O)NCC(=O)NCc3ccc(F)cc3)c3ccccc3c2=O)c(OC)c1	none (no result: ERa coact pot, ERb coact inh, ERa SRC1 inh)
N#Cc1cc2c(nc1SC1CCCCC1O)CCCC2 (configuration not stated)	none
O=C(Nc1cccc(C(F)(F)F)c1)c1cc(-c2ccc(F)cc2)on1	none
COc1ccc(CCC(=O)NCc2ccco2)cc1	ERa coact pot 212[fluorescence artefact?], ERa SRC1 inh 58[fluorescence artefact?]
O=C(CSCc1cccc(Br)c1)N1CCOCC1	none
Cc1nn(Cc2ccccc2)c(C)c1NC(=O)CSc1nc(-c2ccccc2)nc2c1cnn2-c1ccccc1	ERa SRC1 inh 72[fluorescence artefact?]
COc1cccc(C(=O)Nc2ccc(-c3nc4ccccc4o3)c(O)c2)c1	ERa SRC1 inh 60[fluorescence artefact?]
CNc1ccc(Br)cc(C(=O)/C=C/c2cc(OC)ccc2OC)c1=O	ERb coact inh 65.1[fluorescence artefact?], ERa SRC1 inh 71.1[fluorescence artefact?]
